Drawing on PubChem BioAssay, this text covers log fold change Tl+ flux for 13 compounds.

Unmarked numbers belong to inactive results. The source made the active and inactive calls.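 Rule for the calls: active = thallium flux through the channel raised or lowered by more than 3 SD from vehicle-only wells, actives on both sides; inactive = the rest.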

What all share (test): BK channel mutant inhibitors and activators – cell-based, U2OS BacMam, thallium flux, beta subunits, selectivity assay, profiling panel (AID 1259406);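 note: initial slope of Thallos dye fluorescence rise after thallium is added; log ratio against the mean of 0.3% DMSO vehicle wells on the same plate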
The test system of one assay is F380Y. To be noted: U2OS BacMam BK variants, at 30 µM.
For another assay, the system named is F380Y/beta1. To be noted: U2OS BacMam BK variants, at 30 µM.
In another assay the test system is F380Y/beta2Delta. Conditions: U2OS BacMam BK variants, at 30 µM.
A further assay deals with F380Y/beta4. To be noted: U2OS BacMam BK variants, at 30 µM.
Assay [1] has as its target Calcium-activated potassium channel subunit alpha-1 (Homo sapiens) + Leucine-rich repeat-containing protein 26 (Homo sapiens) (UniProt Q12791+Q2I0M4). Conditions: U2OS BacMam BK variants, F380Y/Slo1WT/gamma1, at 30 µM.
The test system of another assay is R275C. To be noted: U2OS BacMam BK variants, at 30 µM.
Another assay relates to R275C/beta1. Conditions: U2OS BacMam BK variants, at 30 µM.
A further assay has as its system R275C/beta2Delta. To be noted: U2OS BacMam BK variants, at 30 µM.
A further assay concerns R275C/beta4. To be noted: U2OS BacMam BK variants, at 30 µM.
In another assay the test system is R275C/Slo1WT/beta2. Conditions: U2OS BacMam BK variants, at 30 µM.

Sequence of Calcium-activated potassium channel subunit alpha-1 (Homo sapiens) + Leucine-rich repeat-containing protein 26 (Homo sapiens) (Q2I0M4 whole entry, looked up, one chain of several): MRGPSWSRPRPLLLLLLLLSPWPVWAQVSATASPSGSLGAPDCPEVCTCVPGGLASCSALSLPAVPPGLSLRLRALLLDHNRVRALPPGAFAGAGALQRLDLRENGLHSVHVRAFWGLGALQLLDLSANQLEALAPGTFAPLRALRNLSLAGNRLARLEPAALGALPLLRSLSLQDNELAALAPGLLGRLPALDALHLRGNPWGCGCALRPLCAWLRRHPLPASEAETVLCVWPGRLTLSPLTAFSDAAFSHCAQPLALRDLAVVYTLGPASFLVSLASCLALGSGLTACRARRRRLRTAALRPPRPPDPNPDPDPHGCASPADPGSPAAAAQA

`N#CC(CCC(=O)O)(CCC(=O)O)S(=O)(=O)c1ccccc1`: the log fold change Tl+ flux is 0.0317 with F380Y; 0.000152 in the assay on F380Y/beta1; -0.0465 in the assay with F380Y/beta2Delta; -0.00447 in the assay with F380Y/beta4; 0.0235 in assay [1]; 0.0374 in the assay with R275C. For the same compound, the log fold change Tl+ flux in the assay on R275C/beta1 is 0.0216; with R275C/beta2Delta, 0.0211; with R275C/beta4, -0.014; in the assay with R275C/Slo1WT/beta2, 0.0459.

Regarding `Cc1ccc(S(=O)(=O)Oc2c(Cc3ccccc3)c(=O)n(C)c3ccccc23)cc1`, the log fold change Tl+ flux in the assay on F380Y is -0.047; in the assay on F380Y/beta1 it was -0.00429; with F380Y/beta2Delta, -0.0297; in the assay on F380Y/beta4, 0.0237; in assay [1] it was -0.018; with R275C, -0.0579. The log fold change Tl+ flux is -0.0357 in the assay on R275C/beta1, -0.0097 with R275C/beta2Delta, -0.0625 in the assay on R275C/beta4 and 0.0422 in the assay on R275C/Slo1WT/beta2.

`CCOC(=O)c1ccc(-n2sccc2=O)cc1`: the log fold change Tl+ flux in the assay with F380Y was -0.0987; in the assay on F380Y/beta1 it was 0.078; with F380Y/beta2Delta, -0.0422; in the assay on F380Y/beta4, -0.0664; in assay [1], 0.0683; in the assay on R275C, 0.0277. Further, the log fold change Tl+ flux in the assay with R275C/beta1 was 0.179 (active); with R275C/beta2Delta it was 0.113 (active); in the assay with R275C/beta4, 0.141 (active); with R275C/Slo1WT/beta2 it was 0.0482.

Consider `Cc1nn(S(=O)(=O)c2ccccc2)c(C)c1Oc1ccc(Cl)cc1`, for which the log fold change Tl+ flux with F380Y is -0.154 (active); in the assay with F380Y/beta1, -0.178 (active); in the assay with F380Y/beta2Delta, -0.15 (active); with F380Y/beta4, -0.668 (active); in [1] it was -0.342 (active); with R275C, -0.199 (active). The log fold change Tl+ flux in the assay with R275C/beta1 is -0.214 (active); with R275C/beta2Delta it was -0.0399; in the assay with R275C/beta4 it was -0.114 (active); in the assay with R275C/Slo1WT/beta2, -0.0715.

For the compound `CCc1nc2ccccc2nc1N1CCN(S(=O)(=O)c2ccc(Cl)cc2)CC1`, the log fold change Tl+ flux with F380Y was -0.00553; in the assay on F380Y/beta1, -0.0118; in the assay on F380Y/beta2Delta it was -0.00426; with F380Y/beta4, -0.00719; in assay [1], -1.3e-05; in the assay with R275C, 0.0269. Besides, the log fold change Tl+ flux with R275C/beta1 is 0.0201; with R275C/beta2Delta it was -0.0214; with R275C/beta4, 0.00696; in the assay on R275C/Slo1WT/beta2 it was -0.0158.

Consider `CCOC(=O)c1ccc(OCC#Cc2ccc(C(F)(F)F)cn2)cc1`, for which the log fold change Tl+ flux in the assay with F380Y is -0.0256; in the assay with F380Y/beta1, -0.0209; in the assay with F380Y/beta2Delta it was -0.0279; with F380Y/beta4 it was -0.0657; in assay [1], -0.0262; in the assay with R275C, -0.0775. Also, the log fold change Tl+ flux was -0.0424 with R275C/beta1, -0.0497 in the assay with R275C/beta2Delta, -0.0346 in the assay on R275C/beta4 and -0.0412 in the assay with R275C/Slo1WT/beta2.

Take `CCc1cc(C(=O)c2ccc(OC)cc2)c(NC(=O)CN2CCN(C)CC2)s1`: the log fold change Tl+ flux in the assay on F380Y is -0.0314; in the assay with F380Y/beta1 it was -0.0083; with F380Y/beta2Delta it was -0.00202; with F380Y/beta4, -0.0121; in [1], 0.0213; in the assay with R275C, -0.0119. In addition, the log fold change Tl+ flux in the assay on R275C/beta1 was -0.00614; in the assay on R275C/beta2Delta it was 0.00802; with R275C/beta4 it was 0.0372; with R275C/Slo1WT/beta2, -0.00941.

Regarding `N#Cc1cccc(CSc2ncnc(N)n2)c1`, the log fold change Tl+ flux is 0.00879 in the assay on F380Y; 0.0215 in the assay on F380Y/beta1; 0.00942 in the assay with F380Y/beta2Delta; -0.00378 in the assay with F380Y/beta4; 0.019 in [1]; 0.0199 with R275C. For the same compound, the log fold change Tl+ flux with R275C/beta1 was -0.0244; with R275C/beta2Delta, 0.0122; in the assay with R275C/beta4 it was 0.019; in the assay with R275C/Slo1WT/beta2, 0.00642.

For the compound `CC(=O)Nc1ccc(S(=O)(=O)C[N+](=O)[O-])cc1`, the log fold change Tl+ flux in the assay on F380Y is -0.0207; in the assay with F380Y/beta1 it was -0.00968; in the assay on F380Y/beta2Delta it was 0.0255; in the assay on F380Y/beta4, -0.00689; in [1], 0.00333; in the assay on R275C, -0.0177. For the same compound, the log fold change Tl+ flux is -0.00122 in the assay on R275C/beta1, 0.0327 in the assay with R275C/beta2Delta, -0.0178 with R275C/beta4 and -0.0147 in the assay on R275C/Slo1WT/beta2.

Take `COc1cccc(N2CC(=O)N(NC(=O)NC3CCCCC3)CC2=O)c1`: the log fold change Tl+ flux in the assay on F380Y was -0.0108; in the assay with F380Y/beta1 it was -0.0266; with F380Y/beta2Delta it was -0.0355; with F380Y/beta4, -0.0285; in [1], 0.0234; in the assay with R275C, 0.0133. The log fold change Tl+ flux was -0.0377 in the assay with R275C/beta1, -0.0493 in the assay on R275C/beta2Delta, -0.00116 in the assay on R275C/beta4 and -0.0113 in the assay on R275C/Slo1WT/beta2.

On to `COC(=O)c1ccc(C=Cc2cccc(Cl)c2)s1`, for which the log fold change Tl+ flux in the assay on F380Y was -0.0764; with F380Y/beta1 it was -0.0156; in the assay on F380Y/beta2Delta it was -0.00709; in the assay with F380Y/beta4 it was -0.264 (active); in assay [1], -0.421 (active); with R275C it was -0.198 (active). For the same compound, the log fold change Tl+ flux is -0.192 (active) in the assay on R275C/beta1, -0.00722 with R275C/beta2Delta, -0.0416 in the assay with R275C/beta4 and -0.104 (active) in the assay with R275C/Slo1WT/beta2.

For `Cc1onc(-c2c(Cl)cccc2Cl)c1C1=NCCO1`, the log fold change Tl+ flux was -0.0274 in the assay with F380Y; -0.0222 in the assay on F380Y/beta1; -0.0541 with F380Y/beta2Delta; -0.0118 with F380Y/beta4; -0.0114 in assay [1]; -0.0117 in the assay with R275C. In addition, the log fold change Tl+ flux in the assay with R275C/beta1 is -0.0507; with R275C/beta2Delta it was -0.0377; in the assay on R275C/beta4, 0.0277; in the assay on R275C/Slo1WT/beta2, -0.00731.

Regarding `CC1(C)CCc2cc(C=NNC(=O)c3cccc(Cl)c3Cl)ccc2O1`, the log fold change Tl+ flux with F380Y was -0.00742; with F380Y/beta1, 0.0223; with F380Y/beta2Delta it was -0.00817; in the assay with F380Y/beta4, 0.0599; in assay [1], 0.0181; in the assay on R275C it was -0.00408. For the same compound, the log fold change Tl+ flux is 0.0163 with R275C/beta1, -0.000312 with R275C/beta2Delta, -0.0646 in the assay with R275C/beta4 and 0.00986 with R275C/Slo1WT/beta2.
